The source of these data is PubChem BioAssay AID623868 (Vanderbilt High Throughput Screening Facility, 2012).

The campaign covered roughly 2,100 compounds. About 760 (36%) were called active. These entries were drawn from the full list. Unmarked numbers belong to inactive results.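 The calls were made as follows: active = thallium-flux fluorescence traces judged by eye to show enhanced or reduced glutamate response, manual score 1 or -1, so both directions (some results past the limit were not filed as active); inactive = the rest, including fluorescent or raised-baseline compounds.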

The assay in a line: thallium influx changes without GIRK channels – cell-based, HEK-293 rmGlu8, no GIRK, thallium flux, counter-screen for GIRK activator project, confirmation (AID 623868).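 Also: extra codes mark interference with 3 for fluorescent and 4 for baseline rise.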 Particulars: thallium flux fluorescence, at 10 µM, actives lie on both sides, codes: 1 enhancer, -1 blocker, 0 none, thallium stimulus containing EC20 glutamate.
With `CCOC(=O)C1CCCN(c2nc(C)nc3c2oc2ccccc23)C1` (stereo unspecified), the manual score is 0.

For `O=c1c2ccccc2[nH]c(=S)n1CCCN1CCN(C2CCCCC2)CC1`, the manual score was 1 (active).

Regarding `Fc1ccc(/C=N/NC(=S)Nc2ccc(Cl)cc2)cc1F`, the manual score is 1 (active).

Consider `Clc1cccc(-c2ccc(/C=N/n3cnnc3)o2)c1Cl`, for which the manual score was 0.

For the molecule `O=C(Oc1ccccc1C(=S)N1CCCCC1)c1cc([N+](=O)[O-])cc([N+](=O)[O-])c1`, the manual score was 0.

On to `Cc1cc(N2CCC(C)CC2)n2ncc(-c3ccccc3)c2n1`, for which the manual score was 0.

For `O=C(Cc1ccccc1)N/N=C/c1cccn1-c1ccc([N+](=O)[O-])cc1`, the manual score is 0.

Consider `CNC(=S)N/N=C(\C)c1ccc(C)c(C)c1`, for which the manual score was 0.5.

`Cc1ccc2c(CC(=O)NC3CCCc4ccccc43)coc2c1` (stereo unspecified): the manual score was 0.

`COc1ccc2nc3oc(C(=O)Nc4ccc(OC)c(OC)c4)cc3cc2c1`: the manual score was 0.

Consider `S=C(NN=C1C2CC3CC(C2)CC1C3)Nc1ccccc1`, for which the manual score is 1 (active).

Turning to `O=C(Nc1ccccc1-c1nnn(CC(=O)N2CCc3ccccc3C2)n1)C1CCC1`, the manual score was -1 (active).

For the molecule `CC(C)c1ccc(-n2cccc2/C=C2/C(=N)N3C=CSC3=NC2=O)cc1`, the manual score was 0.

As for `CCCCNC(=S)N=Nc1c(O)n(Cc2ccccc2)c2ccccc12`, the manual score was 1 (active).

Take `CCOC(=O)C(CC)n1cnc2c(nnn2-c2ccc(OC)cc2)c1=O` (stereo unspecified): the manual score was -1 (active).

For the molecule `O=C(NCCCN1CCN(c2cccc(Cl)c2)CC1)c1cccc(N2CCCC2=O)c1`, the manual score was 0.

With `CCSc1nnc(NC(=O)C(Cc2ccccc2)n2cccc2)s1` (stereo unspecified), the manual score was 0.

As to `CN1CCN(S(=O)(=O)c2cccc(S(=O)(=O)c3cccc(S(=O)(=O)N4CCN(C)CC4)c3)c2)CC1`, the manual score is 0.

Take `O=C(COC(=O)c1cccc(N2C(=O)c3ccccc3C2=O)c1)Nc1ccccc1`: the manual score was 0.

For the molecule `CC1CCN(c2ccc(NC(=S)NC(=O)c3ccco3)cc2)CC1`, the manual score was 1 (active).

For `CCOC(=O)CSc1nc2c(sc3ccccc32)c(=O)n1CCCN1CCOCC1`, the manual score was 0.

Take `O=C1OCCC1Sc1nc2cc(Cl)ccc2n1Cc1ccccc1` (stereo unspecified): the manual score was 1 (active).

For `CCN1c2ccccc2-c2nc3ccccc3n2C1c1ccco1` (stereo unspecified), the manual score is 0.

Regarding `COc1ccc(Br)cc1CNC(=O)Nc1cccs1`, the manual score is 0.

In the case of `Cc1cc2cc3c(cc2nc1SCC(=O)N1CCN(C(=O)c2ccco2)CC1)OCO3`, the manual score was -1 (active).

`CCOC(=O)C(CCCCOc1cccc(CC)c1)C(=O)OCC`: the manual score was 0.

`COC(=O)c1cc(=O)n(CCc2ccc(OC)cc2)c(=Nc2ccc(F)c(Cl)c2)s1`: the manual score is 0.

For the molecule `CCC/C(=N/NC(=O)c1cccc(Cl)c1)c1ccccc1`, the manual score is 1 (active).

For the molecule `CC(/C=N/n1c(-c2ccco2)n[nH]c1=S)=C\c1ccccc1`, the manual score is 1 (active).

As to `O=C(NC(=S)Nc1nc2c(s1)CCCC2)c1ccccc1`, the manual score is 0.

With `CN1CCN(C(=O)Nc2cccc3ccccc23)CC1`, the manual score is 0.

Turning to `CCOc1ccc(NC(=O)Cn2nnc(-c3ccccc3F)n2)cc1`, the manual score was 0.

Turning to `Cc1ccc(/C=N/n2c(COc3ccccc3)n[nH]c2=S)s1`, the manual score was 1 (active).

Take `Cc1onc(-c2c(F)cccc2Cl)c1C(=O)OCn1nnc2ccccc2c1=O`: the manual score was 0.

Consider `C=C(C)CNC(=S)N/N=C(\C)c1ccc(Cl)s1`, for which the manual score is 1 (active).

On to `CC(C)CCNC(=O)C(C)N(Cc1ccc(F)cc1)C(=O)c1ccc(CN2CCCCC2)o1` (stereo unspecified), for which the manual score was 0.

On to `CCCCNC(=S)N/N=C1\C(=O)c2cccc3cccc1c23`, for which the manual score was 1 (active).

As for `Cc1ccccc1NC(=O)C(=O)NC(C)CCc1ccccc1` (stereo unspecified), the manual score is 0.

`Cc1ccc(C(=O)NC2(C(F)(F)F)N=C3SCCN3C2=O)cc1` (stereo unspecified): the manual score is 0.

`O=c1c2ccccc2nc(-c2cccc(Cl)c2)n1O`: the manual score was 1 (active).

Turning to `O=c1[nH]c(SCc2ccccc2Cl)nc2c1CCCC2`, the manual score is 0.

For `C/C(=N\NC(=S)NC(C)C)c1ccc(Cl)s1`, the manual score is 1 (active).

In the case of `Cc1cc(-c2n[nH]c(=S)n2/N=C/c2ccc(Br)s2)n[nH]1`, the manual score was 1 (active).

On to `Cc1cc(C)cc(OCC(=O)N2N=C(C(F)(F)F)CC2(O)C(C)(C)C)c1` (stereo unspecified), for which the manual score is 0.

For the molecule `CC(Cc1cccs1)NC(=O)Nc1ccc(Cl)cc1` (stereo unspecified), the manual score was 0.

`O=C(c1ccc(COc2c(F)c(F)c(F)c(F)c2F)o1)N1CCN(Cc2ccc3c(c2)OCO3)CC1`: the manual score is 0.

As to `C=CCN(CC=C)C(=S)NC(=O)c1ccc([N+](=O)[O-])cc1`, the manual score was 1 (active).

Regarding `O=C(COc1ccc(Br)cc1Br)NC(=S)N1CCCc2ccccc21`, the manual score was 0.5.

Turning to `COC(=O)c1ccc(C)c(NC(=O)CN2C(=O)c3ccccc3S2(=O)=O)c1`, the manual score is 0.

`S=C(NCc1ccco1)Nc1ccc(Cl)c(Cl)c1`: the manual score was 0.

Take `COc1cccc(NC(=O)NC2(C(F)(F)F)Oc3ccccc3O2)c1`: the manual score was 0.

`CCc1nc2cc(Cl)c(Cl)cc2[nH]1`: the manual score was 0.

As for `CC(c1ccc(F)cc1)n1c(-c2ccc3ccccc3n2)n[nH]c1=S` (stereo unspecified), the manual score was 1 (active).

On to `O=C(Nn1cnnc1)c1cc2cc(Br)ccc2oc1=O`, for which the manual score is 0.

Take `Cc1ccc(Cl)cc1NC(=S)NCc1cccn1C`: the manual score was 0.

On to `CC(Sc1nnnn1C)C(=O)Nc1ccc(Oc2ccccc2)cc1` (stereo unspecified), for which the manual score was 0.5.

Turning to `OC(CNCC1CCCO1)Cn1c2ccc(Br)cc2c2cc(Br)ccc21` (stereo unspecified), the manual score was 0.

Take `COc1ccccc1CNC(=O)c1c(N)n(CCCN2CCOCC2)c2nc3ccccc3nc12`: the manual score was 0.

For `C/C(=N\NC(=S)Nc1ccc(F)cc1)c1ccc2c(c1)OCCO2`, the manual score is 1 (active).

Consider `N#Cc1nc(Cc2ccccc2)oc1NCCc1ccccc1`, for which the manual score is 0.

As to `Cc1ccc(-c2[nH]nc3c2C(c2ccoc2)C(C#N)=C(N)O3)cc1C` (stereo unspecified), the manual score was 0.

With `CCCCCC/C(C)=C1/SC(=S)NC1=O`, the manual score is 1 (active).

As to `Cc1cc2c(cc1C)C(=O)NC(C)(C)C2`, the manual score was 0.

In the case of `CC1CC(C)CN(CCCn2c(=S)[nH]c3ccccc3c2=O)C1` (stereo unspecified), the manual score was 1 (active).

As to `COc1ccc(/C=C2\SC(=O)NC2=S)cc1OC`, the manual score is 1 (active).

As to `COC(=O)c1ccc(-n2c(C)cc(C(=O)CSc3ccc(NC(C)=O)cc3)c2C)cc1`, the manual score is 0.

With `Cc1ccccc1C(=O)NNC(=S)NC(=O)c1ccc(Cl)cc1Cl`, the manual score was 1 (active).

For `Cc1nc(NCCc2ccc(S(N)(=O)=O)cc2)c2c(C)c(C)sc2n1`, the manual score is 1 (active).

With `CC1CCN(c2ccc(/C=N/n3nnnc3N)cc2[N+](=O)[O-])CC1`, the manual score is 0.

Turning to `Cc1ccc(/C=N/NC(=S)N2CCOCC2)cc1`, the manual score is 1 (active).

Consider `C#CC(CO)N(CCN(Cc1ccccc1)C(C#C)CO)Cc1ccccc1` (stereo unspecified), for which the manual score is 0.

For the molecule `CNC(=S)N/N=C(\C)c1ccc(Cl)s1`, the manual score was 1 (active).

Take `Brc1ccccc1-c1nnc2sc(-c3ccc4c(c3)OCCO4)nn12`: the manual score was -1 (active).

Turning to `COc1ccc(N/C(C)=C2/C(=O)C(=O)N(CCO)C2c2ccc(Br)cc2)cc1` (stereo unspecified), the manual score is 0.

As to `CC1CSc2ccccc2NC1=S` (stereo unspecified), the manual score is 0.

As for `Cc1ccccc1NC(=S)c1nc2ccccc2[nH]1`, the manual score was 1 (active).

As for `Cc1cc(C)c2[nH]c(=S)cc(C)c2c1`, the manual score is 1 (active).

For the molecule `CN(C)Cc1c(O)c(Cl)cc2c3c(c(=O)oc12)CCCC3`, the manual score was 0.

As to `CCOc1ccc(-c2nc(-c3cccnc3)no2)cc1OCC`, the manual score is 0.

With `CCC(C)NC(=O)CN1C(=O)CC(C)(C)S(=O)(=O)c2ccccc21` (stereo unspecified), the manual score was 0.

For the molecule `O=C(NC(=S)N(CCc1ccccc1)CCc1ccccc1)c1ccco1`, the manual score is 1 (active).

For the molecule `Cc1ccc(-c2[nH]n3c(=O)c4c(nc3c2C)CCCC4)cc1`, the manual score is 0.

For `CCOC(=O)c1c(NC(=O)CSc2nnc(Cc3csc(N)n3)n2C)sc(C)c1C`, the manual score was -1 (active).

For the molecule `CCC1CCCN1Cn1cnc2c([nH]c3ccc(OC)cc32)c1=O` (stereo unspecified), the manual score is 0.

`Cc1ccn2c(NC3CCCCC3)c(C(C)C)nc2c1`: the manual score was 0.

Regarding `O=C(C1CCCN(Cc2cccs2)C1)N1CCCCCC1` (stereo unspecified), the manual score is 0.

Take `COc1cc(NC(=O)C(=O)NNC(=O)C2CCCCC2)c(OC)cc1Cl`: the manual score was 1 (active).

Turning to `O=C(O)c1ccccc1C(=O)Nc1ccc(-c2csc(-c3ccccc3)n2)cc1`, the manual score is 0.

On to `CCc1nc(SCc2ccc(F)cc2)[nH]c(=O)c1C#N`, for which the manual score is 3.

With `O=C(CSCc1ccccc1)N=Nc1c(O)[nH]c2ccccc12`, the manual score was 1 (active).

Turning to `CC(C)CC(=O)CN1C(=O)C2(OCCO2)c2ccccc21`, the manual score is 0.

Regarding `COc1ccccc1-c1ccc(NC2CCCC2)nn1`, the manual score is -1 (active).

On to `Cc1cc(NC(=O)CSc2nc3ccccc3c(=O)n2Cc2ccccc2)no1`, for which the manual score was 0.

As for `Cc1ccccc1NC(=S)NC(=O)CCc1ccccc1`, the manual score is 1 (active).

As for `COC(=O)c1[nH]c2ccc(C)cc2c1NC(=O)CCN1CCN(Cc2ccc3c(c2)OCO3)CC1`, the manual score was 0.

With `CC(/C=N/n1c(COc2ccccc2)n[nH]c1=S)=C\c1ccccc1`, the manual score is 0.

Turning to `Cc1ccc2cccc(S(=O)(=O)N3CCN(c4ccccc4F)CC3)c2n1`, the manual score was 0.

As to `O=C(O)c1cccc(Nc2nc(N3CCOCC3)nc(N3CCOCC3)n2)c1`, the manual score is -1 (active).

Regarding `COc1ccc(C(=O)NC(=S)NCCO)cc1Br`, the manual score was 1 (active).

Turning to `CCOC(=O)C1=C(O)C(=O)N(c2ccc(S(N)(=O)=O)cc2)C1c1ccccc1` (stereo unspecified), the manual score is -1 (active).

As to `COc1ccc(-c2nnc(NC(=O)c3ccc(S(=O)(=O)N4COCC4(C)C)cc3)o2)cc1`, the manual score is 1 (active).

On to `CCOC(=O)N1CCN(C(=O)CN(Cc2ccccc2)S(=O)(=O)c2ccc(OC)c(C)c2)CC1`, for which the manual score is 0.

Consider `CSc1cccc(NC(=O)COc2ccccc2)c1`, for which the manual score is 0.

As to `CC(C)c1ccc(-c2noc(C3CCCN(S(C)(=O)=O)C3)n2)cc1` (stereo unspecified), the manual score is 0.

Turning to `CCn1c(SCC(=O)NC(=O)NCc2ccco2)nc2sc(C)c(C)c2c1=O`, the manual score is 1 (active).

In the case of `CC(C)Cn1cnc2sc3c(c2c1=N)CCCC3`, the manual score was 0.
